Eight compounds from PubChem BioAssay can be followed below.

Molecules are shown by their SMILES. The source made the active and inactive calls.

A short description of test [1]: probe aShh binding to arrayed compounds – biochemical, biotinylated probe, 635/667 nm fluorescence, primary screen (AID 1114).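 Further: probe is biotin-labelled aShh protein from a stem cell growth factor screen; measures binding of labelled protein to compounds printed on the slide; score merges feature fluorescence at 667 nm with signal-to-noise.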 To be noted: small-molecule microarray, higher = more signal.
Test [2] in a line: probe aNog binding to arrayed compounds – biochemical, biotinylated probe, 635/667 nm fluorescence, primary screen (AID 1115).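 Further: probe is biotinylated aNog protein used at 0.15 µg/mL for 1 h at 4 C; z-score combines 667 nm fluorescence of each spot with its signal to noise.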 To be noted: small-molecule microarray, higher = more signal.
The target of test [3] is Torsin-1A-interacting protein 1 (Homo sapiens) (UniProt Q5JTV8). The test can be described thus: compound microarray binding of lysate hLAP1 – cell lysate, small-molecule microarray, COS7 lysate, 635/667 nm fluorescence, primary screen (AID 1116). To be noted: 635 nm fluorescence, higher = more signal.
For test [4], the target named is Albumin (Bos taurus) (UniProt P02769). The test can be described thus: compounds binding labelled BSA control protein – biochemical, small-molecule microarray, Alexa647 label, 635/667 nm fluorescence, artefact control for SMM control protein annotation, profiling panel (AID 1118).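 Further: score merges 667 nm emission intensity and signal-to-noise per printed compound spot.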 To be noted: BSA-A647 binding, fluorescence 635 nm, higher = more signal.
Test [5] can be described thus: probe aXIP binding to arrayed compounds – biochemical, NeuroSMM set, 635/667 nm fluorescence, primary screen (AID 1119).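 Further: probe is the protein aXip251-270 applied at 1 µg/mL to compound-printed slides; binding of probe to printed compounds measured as 667 nm fluorescence plus signal to noise.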 To be noted: small-molecule microarray, higher = more signal, called active from +8 up or from −8 down.
A short description of test [6]: probe aNOTCH3 binding on compound microarray – biochemical, small-molecule microarray, 635/667 nm fluorescence, primary screen (AID 1120).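 Further: probe is a biotin-tagged antibody raised against NOTCH3 rather than NOTCH3 protein; score merges spot fluorescence near 667 nm with spot signal to noise.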 To be noted: higher = more signal.
Test [7] in a line: probe aNOTCH2 binding on compound microarray – biochemical, small-molecule microarray, 635/667 nm fluorescence, primary screen (AID 1121).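 Further: score merges feature fluorescence read at 667 nm with its signal to noise.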 To be noted: higher = more signal.
Test [8] addresses Carbonic anhydrase 2 (Homo sapiens) (UniProt P00918). The test can be described thus: compounds binding carbonic anhydrase 2 – biochemical, small-molecule microarray, Alexa647-labelled CAII, profiling panel (AID 1122). To be noted: CAII-A647 binding fluorescence, higher = more signal.
The nature of test [9]: COS7 lysate on small-molecule microarray, probe aHis, 635 nm (AID 1123).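 Further: z-score combines 667nm fluorescence intensity with signal-to-noise per printed compound spot.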 To be noted: COS7 cell lysate, fluorescence, higher = more signal.
Test [10] in a line: probe aLAP1 signal on lysate-treated microarray – cell lysate, small-molecule microarray, COS7 lysate, primary screen (AID 1124).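 Further: lysate comes from COS7 cells expressing LAP1 and is applied at 0.3 µg/mL; score merges spot fluorescence near 667 nm with signal-to-noise over triplicate slides.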 To be noted: probe aLAP1, fluorescence, higher = more signal.
Test [11] deals with Sam68 (KHDRBS1). The test can be described thus: compounds binding KHDRBS1 protein – biochemical, small-molecule microarray, 635 nm fluorescence, primary screen (AID 1125).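 Further: score merges 667 nm channel intensity with signal to noise over triplicate slides.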 To be noted: higher = more signal.
The subject of test [12] is Chordin-like protein 2 (CHRDL2). The test can be described thus: compounds binding chordin-like 2 – biochemical, small-molecule microarray, 635 nm fluorescence, primary screen (AID 1126).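 Further: printed compound slides probed with Chrdl2 protein at 4 µg/mL for 1 h at 4 C; score merges 667 nm emission intensity with signal to noise over three replicate slides.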 To be noted: fluorescence 635 nm, higher = more signal.
Test [13] concerns the target Concanavalin-A (Canavalia ensiformis) (UniProt P02866). The test can be described thus: compounds binding concanavalin A lectin – biochemical, small-molecule microarray, Alexa647 label, 635 nm, artefact control for SMM control protein annotation, primary screen (AID 1127).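 Further: z combines 667 nm emission intensity with signal-to-noise across three replicate slides.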 To be noted: ConA-A647 binding fluorescence, higher = more signal.
Test [14] is described as follows: compounds binding Alexa647 anti-His antibody – biochemical, small-molecule microarray, 635 nm fluorescence, artefact control for SMM control protein annotation, primary screen (AID 1128).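 Further: score merges feature fluorescence with signal-to-noise for each printed compound spot.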 To be noted: higher = more signal.
Test [15] concerns Human papillomavirus type 1a E7 protein (residues 1-88). The test can be described thus: HPV1a E7 small-molecule binders, primary screen, biochemical, small-molecule microarray, residues 1-88, 635 nm (AID 1129). To be noted: small-molecule microarray binding, fluorescence 635 nm; higher = more signal.
Test [16] has as its target Focal adhesion kinase 1 (Homo sapiens) (UniProt Q05397). The test can be described thus: PTK2 protein binding on printed compound slides – biochemical, small-molecule microarray, 635/667 nm fluorescence, BSA, DTT, primary screen (AID 1130).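 Further: composite of spot emission at 667 nm and signal to noise over triplicate slides.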 To be noted: 635 nm fluorescence, higher = more signal.
In test [17] the test system is Fibrinogen (Alexa647-labelled). The test can be described thus: Alexa647-fibrinogen binding to printed small molecules – biochemical, small-molecule microarray, 635/667 nm fluorescence, artefact control for SMM control-protein annotation, profiling panel (AID 1131).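 Further: z-score merges 667 nm fluorescence with per-spot signal-to-noise over triplicate slides.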 To be noted: fibrinogen-A647 binding fluorescence, higher = more signal.
Test [18] addresses Follistatin (Homo sapiens) (UniProt P19883). The test can be described thus: FST protein binding to printed compounds – biochemical, small-molecule microarray, 635/667 nm fluorescence, primary screen (AID 1132). To be noted: 635 nm fluorescence, higher = more signal.
Test [19] concerns the target Fibroblast growth factor 2 (Homo sapiens) (UniProt P09038). The test can be described thus: basic fibroblast growth factor binding to printed compounds – biochemical, small-molecule microarray, 635/667 nm fluorescence, primary screen (AID 1133). To be noted: FGF2, fluorescence 635/667, higher = more signal.
Test [20] can be described thus: JC-1 mitochondrial potential readout, lung cancer cells – cell-based, A549, JC-1 fluorescence, basal, 24 h, 100 nL, profiling panel (AID 1138).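 Further: A549 lung adenocarcinoma cells under basal conditions with no added stimulus; test concentration not given here.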 To be noted: higher = more signal.

Sequence of Albumin (Bos taurus) (P02769 whole entry, looked up): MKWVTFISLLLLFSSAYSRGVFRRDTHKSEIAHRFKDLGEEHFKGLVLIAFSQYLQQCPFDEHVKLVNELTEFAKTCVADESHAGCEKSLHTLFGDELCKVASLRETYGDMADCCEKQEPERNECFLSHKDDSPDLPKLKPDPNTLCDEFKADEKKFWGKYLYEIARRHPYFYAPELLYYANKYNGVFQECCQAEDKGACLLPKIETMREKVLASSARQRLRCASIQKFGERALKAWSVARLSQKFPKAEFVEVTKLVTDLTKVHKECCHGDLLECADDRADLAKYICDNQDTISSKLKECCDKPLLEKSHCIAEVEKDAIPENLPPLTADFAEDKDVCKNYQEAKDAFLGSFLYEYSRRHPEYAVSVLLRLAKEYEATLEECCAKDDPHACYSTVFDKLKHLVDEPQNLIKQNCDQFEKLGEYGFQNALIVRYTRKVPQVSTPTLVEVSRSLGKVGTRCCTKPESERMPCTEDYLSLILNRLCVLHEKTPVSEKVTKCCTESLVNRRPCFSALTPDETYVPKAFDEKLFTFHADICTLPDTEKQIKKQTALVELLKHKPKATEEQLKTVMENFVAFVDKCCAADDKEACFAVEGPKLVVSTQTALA
Sequence of Torsin-1A-interacting protein 1 (Homo sapiens) (Q5JTV8 whole entry, looked up): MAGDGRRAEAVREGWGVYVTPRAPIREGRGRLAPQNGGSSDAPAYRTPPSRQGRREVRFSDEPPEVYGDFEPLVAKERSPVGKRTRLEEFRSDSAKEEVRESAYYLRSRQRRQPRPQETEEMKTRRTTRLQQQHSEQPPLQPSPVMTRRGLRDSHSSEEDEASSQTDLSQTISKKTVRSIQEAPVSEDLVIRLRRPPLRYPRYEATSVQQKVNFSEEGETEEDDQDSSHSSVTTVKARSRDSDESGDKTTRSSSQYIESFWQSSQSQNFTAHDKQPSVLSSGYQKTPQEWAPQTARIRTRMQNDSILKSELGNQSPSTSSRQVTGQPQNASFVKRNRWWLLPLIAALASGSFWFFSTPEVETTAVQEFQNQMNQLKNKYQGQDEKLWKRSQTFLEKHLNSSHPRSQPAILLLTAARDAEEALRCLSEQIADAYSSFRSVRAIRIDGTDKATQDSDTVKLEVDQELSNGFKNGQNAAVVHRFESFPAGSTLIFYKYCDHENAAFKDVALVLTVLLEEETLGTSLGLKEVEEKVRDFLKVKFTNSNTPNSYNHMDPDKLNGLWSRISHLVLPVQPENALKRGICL
Sequence of Concanavalin-A (Canavalia ensiformis) (P02866 whole entry, looked up): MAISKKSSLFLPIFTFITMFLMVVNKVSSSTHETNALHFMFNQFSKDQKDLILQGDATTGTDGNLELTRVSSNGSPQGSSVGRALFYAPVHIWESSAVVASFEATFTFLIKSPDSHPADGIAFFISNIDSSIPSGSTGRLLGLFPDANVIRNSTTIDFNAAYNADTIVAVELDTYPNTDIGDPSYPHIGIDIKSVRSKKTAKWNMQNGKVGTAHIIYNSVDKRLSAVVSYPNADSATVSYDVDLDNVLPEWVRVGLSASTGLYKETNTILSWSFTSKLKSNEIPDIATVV
Sequence of Focal adhesion kinase 1 (Homo sapiens) (Q05397 whole entry, looked up): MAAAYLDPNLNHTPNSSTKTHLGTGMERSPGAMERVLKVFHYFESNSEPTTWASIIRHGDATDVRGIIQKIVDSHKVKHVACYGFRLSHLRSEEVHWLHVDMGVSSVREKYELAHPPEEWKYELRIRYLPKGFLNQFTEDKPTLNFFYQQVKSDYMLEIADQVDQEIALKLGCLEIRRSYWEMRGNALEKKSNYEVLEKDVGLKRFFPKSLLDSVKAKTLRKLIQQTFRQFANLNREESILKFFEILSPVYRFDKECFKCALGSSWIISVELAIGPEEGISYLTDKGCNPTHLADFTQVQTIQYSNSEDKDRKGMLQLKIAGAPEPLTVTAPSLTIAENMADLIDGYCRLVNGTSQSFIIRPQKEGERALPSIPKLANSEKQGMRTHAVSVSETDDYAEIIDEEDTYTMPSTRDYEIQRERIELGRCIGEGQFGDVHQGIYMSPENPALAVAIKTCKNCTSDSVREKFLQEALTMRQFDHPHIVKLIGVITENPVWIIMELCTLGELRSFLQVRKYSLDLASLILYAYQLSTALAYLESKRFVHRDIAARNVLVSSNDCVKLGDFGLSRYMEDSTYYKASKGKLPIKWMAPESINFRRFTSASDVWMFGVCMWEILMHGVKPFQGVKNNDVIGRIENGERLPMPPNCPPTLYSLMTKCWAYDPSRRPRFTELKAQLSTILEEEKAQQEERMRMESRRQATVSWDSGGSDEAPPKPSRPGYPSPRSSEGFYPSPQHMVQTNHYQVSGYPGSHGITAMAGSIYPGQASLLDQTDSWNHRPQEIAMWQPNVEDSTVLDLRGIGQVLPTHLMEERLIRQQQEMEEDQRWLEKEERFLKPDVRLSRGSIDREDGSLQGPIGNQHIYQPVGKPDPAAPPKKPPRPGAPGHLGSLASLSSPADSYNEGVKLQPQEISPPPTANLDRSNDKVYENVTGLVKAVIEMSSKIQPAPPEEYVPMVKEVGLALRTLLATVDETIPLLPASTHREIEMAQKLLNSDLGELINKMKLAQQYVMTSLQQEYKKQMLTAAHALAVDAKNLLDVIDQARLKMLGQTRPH
Sequence of Follistatin (Homo sapiens) (P19883 whole entry, looked up): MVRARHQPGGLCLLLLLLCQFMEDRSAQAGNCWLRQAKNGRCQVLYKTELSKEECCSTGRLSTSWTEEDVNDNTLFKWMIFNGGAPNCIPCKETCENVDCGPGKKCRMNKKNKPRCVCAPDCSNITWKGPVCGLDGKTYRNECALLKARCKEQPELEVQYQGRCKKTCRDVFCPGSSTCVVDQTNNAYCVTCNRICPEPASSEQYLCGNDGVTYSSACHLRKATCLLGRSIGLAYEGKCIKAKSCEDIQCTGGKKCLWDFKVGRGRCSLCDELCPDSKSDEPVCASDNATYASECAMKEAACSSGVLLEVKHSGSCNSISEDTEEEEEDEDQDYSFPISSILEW
Sequence of Fibroblast growth factor 2 (Homo sapiens) (P09038 whole entry, looked up): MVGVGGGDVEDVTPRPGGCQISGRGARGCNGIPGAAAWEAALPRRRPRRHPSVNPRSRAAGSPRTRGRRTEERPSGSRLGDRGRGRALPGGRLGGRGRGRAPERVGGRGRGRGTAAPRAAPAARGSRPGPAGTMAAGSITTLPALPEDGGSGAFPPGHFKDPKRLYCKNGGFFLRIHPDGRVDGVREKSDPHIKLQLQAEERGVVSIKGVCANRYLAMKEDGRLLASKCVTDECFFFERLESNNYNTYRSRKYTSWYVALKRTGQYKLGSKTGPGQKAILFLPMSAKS

Consider `CC(C)C(CO)N1C(=O)[C@@H]2[C@H]3C(=O)OCC=C[C@H]3OC23C=CCN(Cc2ccccc2)C(=O)[C@@H]13` (stereo not given in full), for which the composite z-score is 0.0141 in [1]; 0.0342 in test [2]; -0.207 in test [3]; -1.27 in test [4]; 0.271 in [6]; -0.154 in [7]. Further, the composite z-score was 0.833 in test [8]; -0.635 in [9]; -0.733 in test [10]; -0.69 in test [11]; -1.02 in test [12]; -2.22 in test [13]. In addition, the composite z-score in test [14] was -1.88; in test [15], -1.62; in test [16], -0.778; in test [17], -1.48; in [18] it was -0.317; in [19], -0.392. In addition, the composite Z-score in test [5] was -0.0662 (inactive). The same compound gave a z-score in [20] of 0.792.
With `C=CCC(OC(C)=O)[C@@H]1[C@@H](N(Cc2cc3ccccc3o2)C(=O)c2ccc(-c3ccccc3)cc2)c2cc(OCCCO)ccc2N1C(=O)c1ccc(-c2ccccc2)cc1` (stereo not given in full), the composite z-score was -0.282 in test [1]; 0.502 in test [2]; 0.2 in [3]; 0.327 in test [4]; 0.061 in test [6]; -0.148 in test [7]. Besides, the composite z-score in test [8] was 0.301; in test [9], 0.568; in [10], 0.0482; in test [11], -0.19; in [12] it was -0.333; in test [13], -0.395. In addition, the composite z-score in test [14] is -0.853; in test [15] it was -0.43; in test [16], 0.25; in test [17] it was -0.796; in test [18], 0.227; in test [19], -0.109. Moreover, the composite Z-score in [5] was -0.474 (inactive). The compound further gave a z-score in test [20] of 2.56.
Take `C=C(COC)/C(=C/C[C@H](OC(C)=O)c1ccc(CO)o1)c1cnc2ccccc2c1`: the composite z-score was 0.0893 in test [1]; 0.186 in [2]; 0.845 in test [3]; 0.15 in [4]; 0.116 in test [6]; -0.11 in [7]. Moreover, the composite z-score in [8] was 0.969; in [9], 1.25; in test [10] it was -0.105; in test [11] it was 1.29; in test [12], 1.14; in [13] it was 1.09. Moreover, the composite z-score in test [14] was 1.28; in [15] it was 1.17; in test [16], 0.284; in test [17], -0.0185; in [18], 1.42; in test [19], 1.31. Besides, the composite Z-score in [5] is 0.837 (inactive). Besides, the z-score in test [20] was 0.861.
For `CC(C)CNC(=O)[C@@H]1c2ccccc2C(=O)N(Cc2ccc(OC(F)(F)F)cc2)[C@H]1c1ccc(CO)cc1`, the composite z-score in test [1] was -0.0234; in [2] it was 0.327; in test [3] it was 1.69; in test [4] it was 0.0335; in [6], 0.0813; in test [7] it was 0.0081. For the same compound, the composite z-score is 0.572 in [8]; 2.36 in test [9]; 0.0712 in test [10]; 1.3 in [11]; -0.0181 in test [12]; 1.07 in test [13]. The composite z-score in test [14] came out at 1.31; in test [15], 1.19; in test [16], 1.04; in test [17], 0.647; in test [18], 1.34; in [19], 1.09. Further, the composite Z-score in [5] is 0.465 (inactive). This compound also came in with a z-score in [20] of 0.71.
Turning to `O=C(N1CCCCC1)[C@@]1(Cc2ccccc2)N=C(c2ccc(OCCCO)cc2)O[C@H]1c1ccccc1`, the composite z-score was found to be 0.106 in test [1]; 1.9 in [2]; 2.95 in [3]; 0.955 in test [4]; 0.214 in [6]; 0.308 in test [7]. The composite z-score in [8] was 0.797; in test [9], 3; in [10], 0.849; in test [11], 1.23; in test [12], -1.34; in test [13], 1.11. For the same compound, the composite z-score is 2.02 in test [14]; 1.07 in test [15]; 1.42 in test [16]; 0.124 in test [17]; 0.622 in test [18]; -0.12 in [19]. In [5], the composite Z-score was 0.0926 (inactive). Further, in [20], the z-score is -0.741.
In the case of `C=C(CCCC)/C(=C/C[C@H](OC(=O)c1ccncc1)c1ccc(CO)o1)c1cnc2ccccc2c1`, the composite z-score in test [1] is 0.0898; in [2] it was 0.995; in test [3], 0.731; in test [4] it was 0.295; in [6], 0.227; in [7], -0.0942. Besides, the composite z-score in test [8] was found to be 0.84; in test [9], 0.368; in test [10] it was 0.0647; in [11], 1.3; in test [12], 0.699; in [13], 1.04. The composite z-score in [14] is 0.475; in test [15] it was 1.18; in test [16] it was 0.291; in test [17] it was 0.0311; in [18], 1.38; in [19], 0.722. Also, the composite Z-score in test [5] was -0.0961 (inactive). The compound also returned a z-score in test [20] of 1.45.
Regarding `C=CCN1C(=O)[C@@]2(O[C@@H](CCO)[C@H]([Si](C)(C)c3ccc(OC)cc3)[C@H]2C)c2cc(N(C=O)c3ccccc3)ccc21`, the composite z-score is -0.138 in test [1]; 0.238 in [2]; 0.473 in test [3]; 0.377 in test [4]; -0.0918 in test [6]; -0.0895 in test [7]. The composite z-score in test [8] was 0.246; in [9] it was 0.396; in test [10], 0.222; in test [11], 0.807; in test [12], -0.332; in [13] it was 0.67. The composite z-score is 1.03 in test [14]; 0.721 in test [15]; -0.115 in [16]; 0.373 in test [17]; 0.203 in test [18]; 0.0479 in test [19]. Moreover, in test [5], the composite Z-score was 0.459 (inactive). The z-score in [20] was -0.688.
With `O=C(NO)[C@]1(Cc2ccccc2)N=C(c2ccc(OCCCO)cc2)O[C@@H]1c1ccccc1`, the composite z-score in test [1] was 0.157; in [2], 0.168; in test [3], 0.395; in [4], 0.847; in test [6], -0.183; in test [7], -0.0909. Moreover, the composite z-score in test [8] is 0.678; in test [9], -0.359; in test [10], 0.0192; in [11] it was -0.32; in [12], -0.671; in [13], -1.06. Moreover, the composite z-score in [14] was -0.0837; in [15] it was 0.0707; in test [16], -1; in test [17], 0.141; in test [18] it was -0.248; in test [19], -0.0928. The composite Z-score in test [5] is -0.876 (inactive). The z-score in [20] amounted to 2.09.
